{"source": "PubChem BioAssay (NCI)", "note": "Several values for one entry are separate records, joined by “and”; a condition that tells them apart may be missing. Equal values may be shown once. About 83,000 compounds went through this panel and 20% of them were active in at least one assay; those are over-represented in the sample as a whole.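 Percent growth is the endpoint: 0 to 100 indicates growth inhibition (40 means 60% inhibition), 0 means no net growth, and negative values indicate cell death.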 Unmarked numbers belong to inactive results. Activity calls are given as the source filed them. The calls were made as follows: active = growth percent below 10; inactive = the rest.", "data": [{"test_system": "HL-60(TB) leukemia", "assay": "NCI-60 one-dose screen, 48 h (100 = growth as untreated, 0 = no growth, -100 = all killed)", "details": "10 µM unless noted", "values": [{"smiles": "COc1cc(OCc2cccc(-c3ccc(C(O)c4nccs4)cc3)c2C)cc(OC)c1CNCCNC(C)=O", "note": "(stereo unspecified)", "growth": "101%"}, {"smiles": "COc1cc(-n2nc(C(=O)Nc3ccc(C(=O)O)cc3)nc2-c2ccccc2)cc(OC)c1OC", "growth": "103%"}, {"smiles": "Fc1ccc(N/N=C/c2ccc(-n3cccn3)cc2)cc1", "growth": "118%"}, {"smiles": "NC(=S)N1N=C(c2ccccc2)CC1c1cn(-c2ccccc2)nc1-c1ccc(OCc2ccccc2)cc1", "note": "(stereo unspecified)", "growth": "114%"}, {"smiles": "N#CCN1C(=O)C2C3=C(CCCC3)SC2N=C1CN1CCCC1", "note": "(stereo unspecified)", "growth": "66.3%"}, {"smiles": "NC(=S)N/N=C(\\c1ccc(Br)cc1)C1CC1", "growth": "65.6% and 64.8%"}, {"smiles": "O=C(O)C1CSCN1", "note": "(stereo unspecified)", "growth": "80.4% and 83.9%"}, {"smiles": "Cc1cc(O)c2c(c1O)C(=O)C13C(=C2O)C(=O)C2C(O)C1C1C(O)C3C(=O)C3=C(O)c4c(O)cc(C)c(O)c4C(=O)C321", "note": "(stereo unspecified)", "growth": "-19.7% (active)"}, {"smiles": "Cc1nc2ccc(-n3ncc(C(=O)c4cc5ccccc5[nH]4)c3N)cc2[nH]1", "growth": "36.5%"}, {"smiles": "CCN(CC)CCSc1nc(-c2ccccc2)c(C#N)c(=O)[nH]1", "growth": "114%"}, {"smiles": "CN(C)CCNc1nc2ccccc2c2c(=O)c3cc(F)ccc3sc12", "growth": "38.1%"}, {"smiles": "CCOc1ccccc1NC(=O)CCl", "growth": "104%"}, {"smiles": "COc1cnc2c(c1)C(=O)c1c-2n(CCCN2CCCC2)c(=O)c2cc([N+](=O)[O-])ccc12", "growth": "-24.9% (active)"}, {"smiles": "COc1cc2nc(Cl)nc(NCCO)c2cc1OC", "growth": "104%"}, {"smiles": "COC(=O)/C(CCC=C(C)C)=C1\\[C@@H](OC(C)=O)C[C@@]2(C)[C@H]1C[C@@H](O)[C@H]1[C@@]3(C)CC[C@H](NCCN)[C@@H](C)[C@@H]3CC[C@@]12C", "growth": "-47.4% (active)"}, {"smiles": "Cc1ccc(C2C=C(c3ccc(Cl)cc3)N=C3SC=CN32)c(Br)c1", "note": "(stereo unspecified)", "growth": "104%"}, {"smiles": "COc1ccc(C(O)c2cc3c(N)c(C(=O)Nc4ccccc4)sc3nc2C)cc1", "note": "(stereo unspecified)", "growth": "-68.5% (active)"}, {"smiles": "Nc1n[nH]c2cccc(C#Cc3cccc(NC(=O)c4cccc(C(F)(F)F)c4)c3)c12", "growth": "9.22% (active)"}, {"smiles": "O=S(=O)(NCCCNc1cc(-c2cn(-c3ccccc3)nc2-c2cccc(O)c2)ccn1)c1ccc(Cl)cc1", "growth": "1.22% (active)"}, {"smiles": "O=C(Nc1nc2ccc(F)cc2s1)c1cccnc1Nc1ccc(Cl)cc1", "growth": "33.3%"}, {"smiles": "O=C(/C=C/c1ccco1)c1ccc(Nc2nc(Nc3ccc(F)cc3)nc(Nc3ccc(Cl)cc3)n2)cc1", "growth": "-93.7% (active)"}, {"smiles": "CCN(CC)c1ccc2[nH]c3c(C(N)=O)cc(=O)c(=O)c=3oc2c1", "growth": "-25.1% (active)"}, {"smiles": "CCN(CC)CCCC(C)N(Cc1ccccc1)CC(O)c1ccc(Cl)cc1", "note": "(stereo unspecified)", "growth": "101% and 106%"}, {"smiles": "COc1cc(-c2nccc3cc4c(cc23)OCO4)cc(OC)c1OC", "growth": "5.43% (active) and 9.65% (active)"}, {"smiles": "COC(=O)Nc1nc2ccc(Sc3ccccc3)cc2[nH]1", "growth": "-5.94% (active)"}, {"smiles": "CS(=O)(=O)Nc1ccc([N+](=O)[O-])cc1Oc1ccccc1", "growth": "92.9%"}, {"smiles": "N#Cc1cnn2c(-c3ccc(Cl)cc3)nc(NC3CC3)nc12", "growth": "98.2%"}, {"smiles": "Nc1nc(=S)c2ncn(C3OC(COC(=O)c4ccc(Cl)cc4)C(OC(=O)c4ccc(Cl)cc4)C3OC(=O)c3ccc(Cl)cc3)c2[nH]1", "note": "(stereo unspecified)", "growth": "93.7%"}, {"smiles": "O=C(O)c1cn(C2CC2)c2cc(N3CCN(C(=O)c4cc(-c5ccc(Cl)cc5)nc5ccccc45)CC3)c(F)cc2c1=O", "growth": "101%"}, {"smiles": "COc1cc(-c2nn(-c3ccc(NC(=O)c4ccc(Cl)c(C(F)(F)F)c4)cc3)cc2-c2ccncc2)ccc1Cl", "growth": "12%"}, {"smiles": "CCn1cnc(C[C@H](NC(=O)[C@@H](NC(=O)Nc2cc(C(F)(F)F)cc(C(F)(F)F)c2)C(C)(C)C)C(=O)OC)c1", "growth": "-71.5% [100 µM] (active)"}, {"smiles": "COc1ccc(-c2cc(/C=C3\\C(=O)Nc4cc(Cl)ccc43)[nH]n2)cc1OC", "growth": "53%"}, {"smiles": "COc1ccc(Cn2c(NCCCN(C)C)nc(=O)n(Cc3ccc(F)cc3)c2=O)cc1", "growth": "95.7%"}, {"smiles": "Oc1c(C(c2ccc(F)cc2)N2CCCCC2)ccc2cncnc12", "note": "(stereo unspecified)", "growth": "-29.3% (active)"}, {"smiles": "Cc1nc(Nc2n[nH]c3c2CN(C(=O)N[C@H](CN(C)C)c2ccccc2)C3(C)C)c2sccc2n1", "growth": "-30.6% (active)"}, {"smiles": "CCCCn1c(=O)[nH]c(N)c([C@@H]2c3c([nH]c(=O)n(CCCC)c3=O)Oc3ccc4ccccc4c32)c1=O", "growth": "13.4%"}]}]}
